Source: PubChem BioAssay (several laboratories)
Shown are actives, neighbours in structure and some others; about 27% of the full set was active somewhere.
CYP2C19 inhib: blocks human cytochrome P450 2C19 | P33261 | CYP2C19 Supersomes, luciferin-H EGE luminescence, 30 min | inhibition, % at 5 µM | 96,000 tested, 21% active | AID 778;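 active = CYP2C19 inhibition above a set limit at 5 µM in the primary screen, cut at about 50% in these data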;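 also: plate controls were negative control wells for no effect and 2.5 mM tranylcypromine positive control for full effect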
CYP2C9 inh: blocks human cytochrome P450 2C9. CYP2C9 Supersomes, luciferin-H conversion, luminescence. inhibition, % at 5 µM. 96,000 tested, 20% active. AID 777;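 active = blocking of liver enzyme CYP2C9 beyond about 50% at 5 µM, limit read from the data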
CYP2C9 activ: increases human cytochrome P450 2C9 activity. recombinant CYP2C9, luciferin-H conversion, luminescence; active compounds read high; factor 1 = untreated enzyme, 0 = blocked. 96,000 tested, 1.4% active. P11712. activation factor at 5 µM. AID 1024;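 active = activation factor of 2 or more for CYP2C9 at a 5 µM dose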;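 also: 0 = sulfaphenazole-blocked wells and 1 = vehicle-only wells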
CYP2C19 act: increases human CYP2C19 enzyme activity; recombinant CYP2C19, luciferin-H EGE luminescence; active compounds read high; 0 = fully inhibited enzyme, 1 = untreated enzyme; activation factor at 5 µM; 96,000 tested, under 10 active;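 active = activation factor of at least 2 at 5 µM in the primary screen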;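 also: 0 = wells with 2.5 mM tranylcypromine and 1 = vehicle-only wells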
Cav32 inh: human Cav3.2 channel inhibition, primary screen; O95180; Cav3.2-expressing cells, Fluo-4 calcium fluorescence FDSS; active compounds read low; B-score at 10 µM; 100,000 tested, 4% active; AID 449739;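 active = single-dose well whose peak fluorescence ratio is a statistical outlier from its plate by either plate-standardised score or position-corrected B-score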
* marks the source's active call; other numbers are inactive results; · = not tested or not shown.

SMILES	CYP2C19 inhib	CYP2C9 inh	CYP2C9 activ	CYP2C19 act	Cav32 inh
CCCc1cc(C(=O)Nc2cc(Br)ccc2O)no1	-19.7	31.0	0.7	1.2	-1.72
CC(C)CCOCC(=O)Nc1cccc(C(=O)O)c1	13.3	2.1	1	0.9	1.04
CC1=C[C@@H](C)[C@@H](c2ccccc2)OC1=O	·	·	·	·	0.562
Cc1cc(NCCCn2ccnc2)n2ncc(-c3ccc(Cl)cc3)c2n1	74.5*	87.3*	0.1	0.3	1.15
CC(c1ccccc1)N1C(=O)c2ccccc2C1O (stereo unspecified)	66.0*	7.6	0.9	0.3	0.243
CCc1ccccc1NC(=O)c1ccc(CN2CCC(Cc3ccccc3)CC2)cc1	56.4*	34.7	0.7	0.4	-7.83*
COc1ccc(/C=C/c2ccccc2)cc1[C@H]1[C@H]2C=CC[C@@H](C)[C@@H]2C(=O)N1Cc1ccccc1	·	·	·	·	-1.63
COc1ccc(N2CCN(c3ncnc4c3nnn4Cc3ccccc3Cl)CC2)cc1	·	·	·	·	-1.54
C=CCSc1nnc(NC(=O)c2cccc(S(=O)(=O)N3CCOCC3)c2)s1	-11.6	9.2	0.9	1.1	-0.123
Cc1ccc(S(=O)(=O)c2ccc(Oc3cccc(C)c3)cc2)cc1	31.4	52.7*	0.5	0.7	-2.06
CC(C)OCCCN1CN(S(=O)(=O)c2ccc(Cl)cc2)c2nc3ccccc3nc21	38.0	27.6	0.7	0.6	0.0973
Brc1ccc2ncnc(Nc3cccc4ccccc34)c2c1	80.1*	59.0*	0.4	0.2	·
COc1ccccc1OCCNC(=O)c1ccccc1C	47.4	-60.7	1.6	0.5	0.419
C#CCOCCOCCOCCNc1nc(N2CCN(C(=O)[C@H](CCCCN)n3cc([C@@H](N)C(C)CC)nn3)CC2)nc(N2CCN(C(=O)[C@H](CCCCN)n3cc([C@@H](N)CC(C)C)nn3)CC2)n1 (stereo partly specified)	·	·	·	·	1.1
Cc1ccc(N=Cc2sc(O)c3ccccc23)c(C)c1	40.8	62.7*	0.4	0.6	-0.218
Cc1cc(C)c2c(n1)sc1c(=O)[nH]c(SCc3ccccc3)nc12	6.2	64.4*	0.4	0.9	0.7
Cc1nnc(SCc2ccccc2)n1CC1CCCO1 (stereo unspecified)	4.8	-9.0	1.1	1	0.338
CC1=CC(C)(C)N(C(=O)CN2C(=O)c3ccccc3C2=O)c2ccccc21	30.0	86.7*	0.1	0.7	-1.43
COc1ccc(CCn2c(C)cc(C(=O)CSc3nnnn3-c3ccccc3)c2C)cc1OC	42.0	-114.6	2.1*	0.6	0.18
Cc1cccc(OCCSc2cc(C)nc(N)n2)c1	55.1*	-8.4	1.1	0.4	-1.44
O=C(c1ccco1)N1CCN(CCOCCOc2cccc3ccccc23)CC1	68.1*	56.6*	0.4	0.3	-0.422
O=C(COC(=O)c1ccc2ccccc2c1)Nc1ncc(C(F)(F)F)cc1Cl	8.9	6.2	0.9	0.9	0.179
CCCCCCCCNC(=O)C(CCC(=O)OCc1ccccc1)NC(C)=O (stereo unspecified)	74.6*	6.8	0.9	0.3	-3.31
CN1/C(=C\C(=O)C(F)F)C(C)(C)c2ccccc21	33.7	53.2*	0.5	0.7	-0.695
O=C(Cc1ccc(Cl)cc1)NCC(=O)N1CCCC1	34.5	-6.3	1.1	0.7	-0.838
SMILES	CYP2C19 inhib	CYP2C9 inh	CYP2C9 activ	CYP2C19 act	Cav32 inh
COc1ccc(C2(CN(C(C)=O)C(C)=O)CCCC2)cc1OC	51.8*	31.4	0.7	0.5	0.504
O=C(CC(c1ccc(F)cc1)c1ccco1)N1CCCC1 (stereo unspecified)	77.7*	17.1	0.8	0.2	-0.0695
c1cncc(-c2nc(-c3ccc4c(c3)OCO4)cs2)c1	69.3*	36.7	0.6	0.3	-1.71
COc1ccc(Cl)cc1NC(=O)CSc1nncn1-c1cccnc1	93.8*	33.9	0.7	0.1	1.01
COc1cc(-c2nnc(Sc3ccc(C(F)(F)F)cc3[N+](=O)[O-])o2)cc(OC)c1OC	39.3	19.6	0.8	0.6	0.453
CCC1=C[C@H]2CN(C1)Cc1c([nH]c3ccccc13)[C@@](C(=O)OC)(c1cc3c(cc1OC)N(C)[C@H]1[C@@](O)(C(=O)OC)[C@H](OC(C)=O)[C@]4(CC)C=CCN5CC[C@]31[C@@H]54)C2	·	·	·	·	-0.661
O=C(Cn1nc(C(F)(F)F)c2c1CCC2)N1CCN(c2ccccc2)CC1	88.9*	-125.9	2.3*	0.1	-0.267
O=C(OCc1nnc(-c2ccccc2)o1)c1ccco1	18.1	6.5	0.9	0.8	0.566
CCOc1ccccc1NC(=S)/C(=C(\[O-])c1ccc2c(c1)OCCO2)[n+]1ccc(CC)cc1	58.7*	61.6*	0.4	0.4	0.152
